Source: PubChem BioAssay AID504832 (National Center for Advancing Translational Sciences (NCATS), 2011)
The campaign covered roughly 310,000 compounds. About 18,000 (5.8%) were called active. Inconclusive results (about 22%) are left out. Only a selection was taken, and actives are over-represented in it overall. Unmarked numbers belong to inactive results. Calls come from the whole dose curve; as a rule, active = well fitted inhibition curve with a large enough effect; inconclusive = small, poorly fitted or top-dose-only effect, or another doubt; inactive = no such curve, though single readings can be large or run the other way.

Assay: Primary qHTS for delayed death inhibitors of the malarial parasite plastid, 48 hour incubation
Conditions: P. falciparum luciferase growth in erythrocytes; series mostly up to 28.7 µM; activity change, negative = inhibition: at the top concentration
How it was run: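 Here the parasites carry a stable luciferase gene and grow inside erythrocytes in Albumax-based RPMI medium with compound for one erythrocytic cycle. Activity is scored as loss of luminescent signal.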
% is set by controls: 0 for no effect and ±100 for the full control effect; potency is the fitted concentration of half-maximal effect.

SMILES | activity change, negative = inhibition | Potency
Nc1nonc1-n1nnc(C(=O)N/N=C/C2CCCCC2)c1-c1ccccc1 | 11.2% | –
CC1(C)C(C=C(Cl)Cl)C1C(=O)NC(O)C(=O)c1ccccc1 (centres undefined) | 9.03% | –
COc1ccc(Oc2cn[nH]c2-c2ccc(OC)cc2O)cc1 | – | 6.57 µM (active)
CN(c1ccccc1)S(=O)(=O)c1cccc(NC(=O)Cc2ccc(Cl)cc2)c1 | – | 11.7 µM (active)
Cc1cc2c(=O)n(CC(=O)NCC(=O)Nc3ccc(C(C)C)cc3)cnc2s1 | 19.7% | –
COc1ccccc1-c1cnn2c(N3CCOCC3)cc(C)nc12 | 95.7% | –
CN(C)C(=O)c1ccc(NC(=O)COC(=O)c2cc3c(s2)CCCCC3)cc1 | -7.64% | –
CC(C)n1ncc2c(C(=O)NCc3ccccc3CN(C)C)cc(C3CC3)nc21 | – | 11.7 µM (active)
Cc1ccc2nc(SCC(=O)Nc3cccc4ccccc34)nc(=O)n2c1 | -6.05% | –
Cc1ccc(C)c(NC(=O)c2ccc3nccnc3c2)c1 | 39.5% | –
Cc1ccccc1CCNC(=O)C1CCC(=O)N(Cc2ccc(Cl)cc2)C1 (centres undefined) | 3.12% | –
CCCN1CCn2c3c(c4cc(Br)ccc42)CCCC31 (centres undefined) | – | 8.28 µM (active)
CC(C)(C)OC(=O)N1CCC(NC(=O)c2[nH]cnc2C(=O)N[C@@H](Cc2ccccc2)C(=O)OCc2ccccc2)CC1 | – | 0.928 µM (active)
CC(=O)c1cccc(NC(=S)N2CCN(S(C)(=O)=O)CC2)c1 | -7.77% | –
COc1ccc(CCNC(=O)c2c(C)nn(-c3ccccc3)c2Cl)cc1 | 17.6% | –
O=C(CN1CCCCCC1)Nc1ccc(S(=O)(=O)N2CCCCC2)cc1 | -21.4% | –
CC1(C(=O)OCC(=O)Nc2ncc(Cl)cc2Cl)CC1(Cl)Cl (centres undefined) | 1.62% | –
CC1CCN(C(=O)c2ccc3c(=O)n4c(nc3c2)CCCCC4)CC1 | 31.7% | –
COCCNC(=O)c1ccccc1NS(=O)(=O)c1ccc(C)c([N+](=O)[O-])c1 | -2.7% | –
COc1ccc(CCNS(=O)(=O)c2cn(C)nc2C)cc1 | 32.5% | –
Cc1ccccc1Nc1nnc(C)c(=O)[nH]1 | 2.34% | –
CC1CCC(NS(=O)(=O)c2ccc3c(c2)CC(=O)N3)CC1 (centres undefined) | 12.2% | –
COc1ccc(N2CCC(CNC(=S)Nc3c(C)cccc3C)C2)cc1 (centres undefined) | – | 11.7 µM (active)
O=C(COC(=O)c1cnc(Cl)c(Cl)c1)NCc1ccco1 | 21.2% | –
COc1ccc(/C=C/C(=O)OCC(=O)NCc2cccs2)cc1OC | 9.68% | –

SMILES | activity change, negative = inhibition | Potency
COc1ccc(OCC(=O)OCC(=O)Nc2ccc(S(=O)(=O)N3CCCCC3)cc2)cc1 | -10.4% | –
O=[N+]([O-])c1ccc(Oc2ccc(F)cc2Br)c2ccncc12 | – | 14.7 µM (active)
CCCOC(=O)c1[nH]c2c(c1C)C(=O)CC(c1cc(OC)c(OC)c(OC)c1)C2 (centres undefined) | – | 1.65 µM (active)
O=C(CCNC(=O)c1ccc(Br)cc1)NCCCc1ccccc1 | 25.6% | –
Cc1ccsc1-c1cc(C(=O)O)c2c(ccc3ccccc32)n1 | 32% | –
CC(C)c1nc2cc(C(=O)NC(C)c3cnn(C)c3)ccc2o1 (centres undefined) | 18.1% | –
CCN1CCN(C(=O)C2CCCN(S(=O)(=O)c3ccc(OC)c(OC)c3)C2)CC1 (centres undefined) | 4.01% | –
O=C(NCc1ccccc1)C1=C[C@H](C2CC2)C[C@H](OCc2ccc(CO)cc2)O1 | -0.787% | –
CN(CCc1ccccn1)C(=O)c1ccc(OC2CCN(Cc3ccccn3)CC2)cc1 | 0.5% | –
CCOC(=O)c1csc(NC(=O)Nc2cccc(OC)c2)n1 | 77.8% | –
Cc1nnc(SCC(=O)N/N=C/c2cn(-c3ccccc3)nc2-c2ccc(F)cc2)n1-c1ccccc1 | -22% | –
O=C(CN1CCN(S(=O)(=O)c2ccc(Br)cc2)CC1)Nc1ccccc1C(=O)c1ccccc1 | – | 13.1 µM (active)
COCCNC(=O)c1ccc(N2CCC3(CC2)OCCO3)c([N+](=O)[O-])c1 | 14.9% | –
c1ccc(-c2cn3cccnc3n2)cc1 | 46% | –
O=C(NC1CCCCCC1)C1CCN(C(=O)c2ccc(Cl)cc2)CC1 | -23.6% | –
O=C(CN1C(=O)CSC1=O)N1CCCC(Nc2ccc(F)cc2)C1 (centres undefined) | -15.8% | –
O=C(Cc1ccccc1Cl)N1CCOCC1 | 36% | –
COc1ccc(C(CC(=O)N2CCN(c3ccccc3)CC2)c2c(O)cc(OC)cc2OC)cc1 (centres undefined) | – | 10.4 µM (active)
CCC(=C/c1sc2ccc3ccccc3c2[n+]1C)/C=C1\Sc2ccc3ccccc3c2N1C | – | 0.928 µM (active)
CC(=O)Nc1ccc(S(=O)(=O)N(C)c2nc3ccccc3nc2Cl)cc1 | -27% | –
C#CCOc1ccccc1/C=C1/C(=O)ON=C1C | -13.9% [at 0.00184 µM] | –
CC(=O)CC[C@@H](C)O[C@@H]1OC(C)[C@H](O)CC1O (some centres undefined) | 13.5% | –
Cc1ccc2c(c1)N(CC(=O)NCCc1ccc(Cl)cc1)C(=O)c1cccnc1O2 | -9.42% | –
CCOc1ccccc1/C=N/Nc1nc2ccccc2o1 | -29.1% | –
